This is part of a sample that, as a whole, favours compounds with a hit. Of some 79,000 tested, about 15% had one in any assay. Activity calls are given as the source filed them. Rule as the data show it: active = growth inhibition above about 70%; inactive = the rest.
How the values were obtained:
[1] = NCI Yeast Anticancer Drug Screen. Data for the rad50 strain (AID 155);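 also: 0% = growth of vehicle-only cultures of the same strain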; settings: S. cerevisiae rad50 strain growth inhibition, stronger effect = higher value
Outline: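 Compounds were tested on a yeast strain with an engineered DNA damage repair alteration; the reported value is growth inhibition normalised to vehicle treatment.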

[2] = NCI Yeast Anticancer Drug Screen. Data for the mec2-1 strain (AID 157); settings: S. cerevisiae mec2-1 strain, stronger effect = higher value
Outline: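 Compounds were applied to mec2-1 yeast cells. Their growth was then compared with that of vehicle-treated cultures to give growth inhibition.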

[3] = NCI Yeast Anticancer Drug Screen. Data for the sgs1 mgt1 strain (AID 161);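 also: 0% = growth of cultures given vehicle only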; settings: S. cerevisiae sgs1 mgt1 strain, stronger effect = higher value
Outline: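 Compounds are added to genetically altered yeast, and growth is compared with cultures given vehicle alone to give percent inhibition.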

[4] = NCI Yeast Anticancer Drug Screen. Data for the cln2 rad14 strain (AID 165);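 also: 0% = growth equal to vehicle treated cultures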; settings: S. cerevisiae cln2 rad14 strain, stronger effect = higher value
Outline: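 Strain: cln2 rad14 yeast, altered in cell cycle control and DNA damage repair. Read-out: growth inhibition vs vehicle.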

[5] = NCI Yeast Anticancer Drug Screen. Data for the bub3 strain (AID 167); settings: S. cerevisiae bub3 mutant strain, stronger effect = higher value
Outline: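 Growth of a checkpoint-deficient yeast mutant is measured after compound exposure. Values represent inhibition relative to vehicle.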

[6] = NCI Yeast Anticancer Drug Screen. Data for the mlh1 rad18 strain (AID 175); settings: S. cerevisiae mlh1 rad18 strain growth inhibition, stronger effect = higher value
Outline: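 A repair-deficient yeast strain is exposed to test compound, and growth is scored relative to vehicle-treated controls.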

[7] = at 5.0 µM (retest, dose inferred, filed as 0.5)
[8] = at 50.0 µM (retest, dose inferred, filed as 5.0)

Measured: growth inhibition

N#CC(C#N)=C(C1CC1)C1CC1
active: [1]; [8] 96% | [2]; [8] 94% | [3]; [8] 96% | [4]; [8] 92% | [5]; [8] 93% | [6]; [8] 94%
inactive: [1]; [7] -76% | [1]; at 50.0 µM 0.4% | [2]; [7] -42% | [2]; at 50.0 µM -2.5% | [3]; [7] -47% | [3]; at 50.0 µM -1.9% | [4]; [7] -56% | [4]; at 50.0 µM 41.4% | [5]; [7] -59% | [5]; at 50.0 µM 11.8% | [6]; [7] -95% | [6]; at 50.0 µM -21.9%

O=C1c2ccccc2C(=O)c2sc(Nc3ccccc3C(F)(F)F)nc21
active: [1]; [7] 99% | [1]; [8] 96% | [1]; at 50.0 µM 90.3% | [2]; [7] 100% | [2]; [8] 97% | [2]; at 50.0 µM 92.1% | [3]; [7] 99% | [3]; [8] 96% | [3]; at 50.0 µM 92.7% | [4]; [7] 94% | [4]; [8] 97% | [4]; at 50.0 µM 90.5% | [5]; [7] 99% | [5]; [8] 97% | [5]; at 50.0 µM 92.2% | [6]; [7] 99% | [6]; [8] 96% | [6]; at 50.0 µM 88.5%

O=C1/C(=C\c2ccc(Cl)cc2Cl)Sc2scc(-c3cccc([N+](=O)[O-])c3)[n+]21
active: [1]; [8] 98% | [1]; at 50.0 µM 85.6% | [2]; [8] 99% | [2]; at 50.0 µM 86.1% | [3]; [8] 98% | [3]; at 50.0 µM 89.9% | [4]; [8] 97% | [4]; at 50.0 µM 88.5% | [5]; [7] 96% | [5]; [8] 97% | [5]; at 50.0 µM 85.5% | [6]; [8] 99% | [6]; at 50.0 µM 90.9%
inactive: [1]; [7] 17% | [2]; [7] 36% | [3]; [7] 69% | [4]; [7] 28% | [6]; [7] 23%

CC(C)(C)c1ccc2c(c1)CNCCNCc1cc(C(C)(C)C)ccc1OCC1(CO2)COc2ccc(C(C)(C)C)cc2CNCCNCc2cc(C(C)(C)C)ccc2OC1
active: [1]; [7] 99% | [1]; [8] 92% | [1]; at 50.0 µM 89% | [2]; [7] 99% | [2]; [8] 94% | [2]; at 50.0 µM 90% | [3]; [7] 99% | [3]; [8] 92% | [3]; at 50.0 µM 92.2% | [4]; [7] 99% | [4]; [8] 92% | [4]; at 50.0 µM 89.5% | [5]; [7] 98% | [5]; [8] 91% | [5]; at 50.0 µM 89% | [6]; [7] 98% | [6]; [8] 92% | [6]; at 50.0 µM 88.2%

COc1ccc(C(CN2CCOCC2)C(C)=O)cc1OC (stereo not given)
inactive: [1]; [7] 7% | [2]; [7] 12% | [3]; [7] 13% | [4]; [7] 7% | [4]; [8] 40% | [4]; at 50.0 µM 23.6% | [5]; [7] 10% | [5]; at 50.0 µM 69.7% | [6]; [7] 5%
active: [1]; [8] 81% | [1]; at 50.0 µM 72.4% | [2]; [8] 93% | [2]; at 50.0 µM 70.1% | [3]; [8] 85% | [3]; at 50.0 µM 88.5% | [5]; [8] 92% | [6]; [8] 93% | [6]; at 50.0 µM 87.2%

N#CS/C=C/SC#N
active: [1]; [7] 99% | [1]; [8] 99% | [1]; at 50.0 µM 99.5% | [2]; [7] 100% | [2]; [8] 100% | [2]; at 50.0 µM 99.5% | [3]; [7] 99% | [3]; [8] 99% | [3]; at 50.0 µM 99.5% | [4]; [7] 99% | [4]; [8] 100% | [4]; at 50.0 µM 99.1% | [5]; [7] 100% | [5]; [8] 99% | [5]; at 50.0 µM 99% | [6]; [7] 99% | [6]; [8] 100% | [6]; at 50.0 µM 99.5%

COc1ccc2nc3cccc([N+](=O)[O-])c3c(NCCO)c2c1
inactive: [4]; [7] 68% | [5]; [7] 24%
active: [1]; [7] 75% | [1]; [8] 95% | [1]; at 50.0 µM 86.6% | [2]; [7] 78% | [2]; [8] 98% | [2]; at 50.0 µM 90% | [3]; [7] 82% | [3]; [8] 96% | [3]; at 50.0 µM 87.8% | [4]; [8] 97% | [4]; at 50.0 µM 87.2% | [5]; [8] 86% | [5]; at 50.0 µM 86.9% | [6]; [7] 77% | [6]; [8] 96% | [6]; at 50.0 µM 87.8%

CCCC12C=C(OC)C(=O)C=C1OC(c1ccc3c(c1)OCO3)C2C (stereo not given)
inactive: [1]; [7] 0% | [1]; [8] 55% | [1]; at 50.0 µM 43.9% | [2]; [7] -2% | [3]; [7] 0% | [4]; [7] -6% | [4]; [8] 53% | [4]; at 50.0 µM 64.8% | [5]; [7] 19% | [6]; [7] -4% | [6]; at 50.0 µM 55.1%
active: [2]; [8] 81% | [2]; at 50.0 µM 70.8% | [3]; [8] 86% | [3]; at 50.0 µM 80.8% | [5]; [8] 89% | [5]; at 50.0 µM 79.3% | [6]; [8] 70%

O=Nc1c(O)c2ccccc2c2ccc([N+](=O)[O-])cc12
inactive: [1]; [7] 21% | [1]; [8] 64% | [1]; at 50.0 µM 69.8% | [2]; [7] 48% | [3]; [7] 35% | [4]; [7] 12% | [4]; [8] 52% | [4]; at 50.0 µM 42.9% | [5]; [7] 20% | [5]; [8] 65% | [6]; [7] 37%
active: [2]; [8] 95% | [2]; at 50.0 µM 84.8% | [3]; [8] 87% | [3]; at 50.0 µM 91.7% | [5]; at 50.0 µM 85.2% | [6]; [8] 90% | [6]; at 50.0 µM 88%

Cn1cnc([N+](=O)[O-])c1S
inactive: [1]; [7] 2% | [1]; [8] 1% | [1]; at 50.0 µM -4.8% | [2]; [7] -2% | [2]; [8] 9% | [2]; at 50.0 µM 16.2% | [3]; [7] 0% | [3]; [8] -2% | [3]; at 50.0 µM 8.45% | [4]; [7] -5% | [4]; [8] 13% | [4]; at 50.0 µM 44% | [5]; [7] 0% | [5]; [8] 3% | [5]; at 50.0 µM -0.8% | [6]; [7] 1% | [6]; [8] 9% | [6]; at 50.0 µM 21.6%

From PubChem BioAssay (NCI)
